Bioassay records from PubChem.
D1 antagonist = antagonists of human D1 dopamine receptor | P21728 | HEK293 TREx D1 cells, calcium flux, dopamine EC80; stronger effect = lower value | activity change, negative = inhibition, % at 10 µM | 360,000 tested, 3.2% active; in the data active means activity change below about -30%; further: on the % scale 0 is the no-effect control and ±100 the full control effect
Target sequence (P21728 whole entry, looked up): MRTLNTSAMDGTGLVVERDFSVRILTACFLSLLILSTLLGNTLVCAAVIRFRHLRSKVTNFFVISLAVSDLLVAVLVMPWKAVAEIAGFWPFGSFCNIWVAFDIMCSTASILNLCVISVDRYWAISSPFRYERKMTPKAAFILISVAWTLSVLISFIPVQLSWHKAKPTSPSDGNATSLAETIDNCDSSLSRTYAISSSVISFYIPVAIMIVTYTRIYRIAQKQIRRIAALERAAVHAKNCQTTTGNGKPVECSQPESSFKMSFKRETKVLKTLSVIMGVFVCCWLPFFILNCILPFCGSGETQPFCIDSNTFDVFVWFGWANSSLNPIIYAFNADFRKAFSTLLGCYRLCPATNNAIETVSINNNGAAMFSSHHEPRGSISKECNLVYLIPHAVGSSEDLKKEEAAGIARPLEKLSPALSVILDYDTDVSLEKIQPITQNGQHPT
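Tetracycline-induced HEK293 Trex D1 cells, force-coupled to calcium, dye-loaded; compounds added and read 180 s, then EC80 dopamine added and calcium flux tracked kinetically another 180 s.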
D1 ag = human D1 receptor agonism; activation, % at 2 µM; HEK293 T-REx D1 cells, calcium flux, agonist mode; P21728; 360,000 tested, 1% active; AID 504660; further: 0% is about no effect
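Tetracycline-induced HEK293 TREx D1 cells, force-coupled to calcium signalling, were dye-loaded with a no-wash calcium kit. Compound was pin-added after a 10 s baseline. Fluorescence was read kinetically at 1 cycle/s for 180 s, with calcium rises flagged as agonism.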
D1 PAM = human D1 dopamine receptor positive modulation; P21728; HEK293 TREx D1 cells, calcium flux, dopamine EC20 potentiation; potentiation, % at 10 µM; 360,000 tested, 0.036% active; in the data active means potentiation above about 30%; further: 0% is about no effect
TRHR ag = TRH receptor (human) agonism | P34981 | TRHR cells, calcium flux fluo-8, FDSS agonist mode | 360,000 tested, 0.18% active | activation, % at 2 µM; further: 0% is about no effect
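TRHR-expressing cells, plated overnight in medium with 10% serum, were loaded with fluo-8 calcium dye at room temperature. After a 10 s baseline, library compound was pin-added and calcium release was recorded kinetically (ex 480/em 530) as agonist response.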
TRHR PAM = TRH receptor (human) allosteric enhancement | P34981 | 360,000 tested, 0.66% active | AID 493056 | enhancement, % at 2 µM | TRHR cells, fluo-8 calcium fluorescence, EC20 TRH enhancement; in the data active means enhancement above about 30%; further: 0% is about no effect
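Enhancer read-out: after compound pinning and an initial kinetic agonist-mode read, an EC20 of TRH (10 nM final) was injected and fluo-8 calcium signal (Ex 480/Em 530) followed at 1 s/cycle for 100 cycles in TRHR-expressing cells.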
* hit, by the source's call. A selection: hits, their analogues and other compounds. The true share with any hit is near 4.7%. Unless noted, no stated cut-off is given here; in the data, active means activation above about 30%; inactive means the rest.

SMILES	D1 antagonist	D1 ag	D1 PAM	TRHR ag	TRHR PAM
O=C(CSc1ncnc2sccc12)Nc1ccccc1	-61*	7	-9	-1	-6
CCCCNC(=S)NC(=O)c1ccc([N+](=O)[O-])cc1	-46*	3	-6	0	2
O=C(N/N=C/c1c(O)n(-c2ccc(Cl)cn2)c(=O)c2ccccc12)C1CC1	4	1	2	2	5
CC1(c2ccc(OC(F)F)cc2)NC(=O)N(CC(=O)Nc2ccc(OC(F)F)cc2)C1=O (configuration not stated)	-43*	50*	-4	7	-9
CCOC(=O)N1CCC(Nc2ncnc3c2cnn3-c2ccc(C)cc2C)CC1	-31*	1	-4	0	30
Cc1coc2c1c(C)cc1oc(=O)c(CC(=O)NCCc3ccc(Cl)cc3)c(C)c12	8	1	4	0	5
CCOC(=O)CN(C(=O)CSc1nnc(COc2ccc(OC)cc2)n1C)c1ccccc1	-46*	-1	-3	-1	3
COc1ccc(-n2nc(C(=O)Nc3cccc(C)n3)c3c4ccccc4n(C)c3c2=O)cc1	21	-1	1	2	14
NC(=O)c1ccc(NC(=O)C2CCN(S(=O)(=O)Cc3ccccc3)CC2)cc1	1	1	0	0	1
Cc1ccc(S(=O)(=O)N/N=C/c2c[nH]c3ccccc23)cc1	-49*	9	-8	0	4
CCOCCCNC(=O)c1ccc2c(=O)n(CCc3ccccc3)c(=O)[nH]c2c1	-39*	0	-1	0	-1
O=C(CCNS(=O)(=O)c1cccs1)Nc1nccs1	-32*	2	-6	0	-6
CCOC(=O)CN1C(=O)C(Sc2n[nH]c(-c3ccc(C)cc3)n2)CCc2ccccc21 (configuration not stated)	-66*	0	1	0	-1
O=C(CNC(=O)c1ccccc1)NCCc1ccc(O)c(O)c1	-39*	4	-5	0	-2
CCOc1ccc(NC(=O)N2CCN(Cc3ccc4c(c3)OCO4)CC2)cc1	-78*	2	-9	-2	1
O=C1NC(=S)S/C1=C/c1ccc(N2CCOCC2)o1	-3	7	2	-1	6
O=C(CN(Cc1ccccc1)S(=O)(=O)c1cccc(C(F)(F)F)c1)NC1CCCCC1	-31*	5	1	1	-9
Cc1ccc(S(=O)(=O)NC(CC(C)C)C(=O)NCC(c2ccco2)N2CCCCC2)cc1 (configuration not stated)	13	3	-6	-1	0
Cc1cccc(S(=O)(=O)C(C#N)c2nc3ccccc3nc2N2CCCC2)c1 (configuration not stated)	-8	34*	-9	8	-4
S=C(NCCc1ccccc1)Nc1ccc(Br)cc1	-51*	15	-10	-1	1
CCn1c(C(=O)Nc2cc(C)cc(C)c2)cc2sc(Cl)cc21	3	5	3	0	10
Cc1ccccc1Cn1c(=O)n(-c2ccc(Cl)cc2)c(=O)c2c3c(sc21)CCCC3	10	0	2	0	7
CC(C)(C)c1ccccc1NC(=O)CSc1nc(-c2cccs2)cc(C(F)(F)F)n1	5	8	3	2	10
CCOC(=O)c1c(C)n(-c2ccccc2)c2ccc(OC(=O)c3cccc(Cl)c3)cc12	5	3	1	-1	-5
COc1ccc(C)cc1NC(=O)C(NS(=O)(=O)c1cccc2nsnc12)c1ccccc1 (configuration not stated)	-9	2	2	0	-4
SMILES	D1 antagonist	D1 ag	D1 PAM	TRHR ag	TRHR PAM
Cc1ccc(-n2nc(C)c3c(C)cc(=O)n(CC(=O)N4CCCc5ccccc54)c32)cc1	3	1	-1	0	4
COc1ccc(Cl)cc1NC(=O)CSc1nc2sccc2c(=O)[nH]1	6	1	10	-1	4
O=C(Cc1ccccc1)Nc1cccc([N+](=O)[O-])c1	6	3	-4	0	-2
CCOc1cc(C)c(C(C)C)cc1S(=O)(=O)N1CCN(C)CC1	-2	2	11	1	-6
CC1=C(C(=O)Nc2cccc(C(F)(F)F)c2)C(c2ccccc2)n2ncnc2N1 (configuration not stated)	0	-2	-1	0	-2
O=C(O)CC1(CC(=O)Nc2ccc3ccccc3n2)CCCCC1	2	1	-3	0	32*
O=C1c2ccccc2-c2onc3ccc(NCCCn4ccnc4)c1c23	-14	208*	4	112*	2
C/C(=N\NC(=O)c1ccncc1)c1cc2ccccc2o1	-26	0	-3	0	2
CCN1CCN(C(=S)Nc2ccc3nc4n(c(=O)c3c2)CCCCC4)CC1	-2	36*	-4	0	0
Cc1cccc(N2CCN(C(=O)Cn3nc(Cc4cccnc4)c4ccccc4c3=O)CC2)c1C	1	0	2	0	-11
O=C(Nc1ccc(Cl)cc1Cl)c1cc(S(=O)(=O)N2CCC3(CC2)OCCO3)ccc1F	-41*	2	-3	0	-3
Cc1c(CNCCCc2ccccc2)c(C(=O)O)c(C)n1Cc1cccc(Cl)c1	10	0	-1	0	-3
CCn1c2c(c(=O)n3ncc(C(=O)N4CCN(c5ccc(Cl)cc5)CC4)c13)CN(Cc1ccc(OC)cc1)CC2	-46*	10	-3	0	1
COC(=O)C1=C(C)NC(=O)NC1c1cn(-c2ccccc2)nc1-c1ccc(OC)c(Cl)c1 (configuration not stated)	-5	0	10	1	6
COc1ccc(Nc2ccc(N3C(=O)CCCC3=O)cc2[N+](=O)[O-])cc1OC	3	1	-2	0	-2
CC(Cc1c[nH]c2ccccc12)C(=O)NCc1ccco1 (configuration not stated)	-3	2	-3	0	7
COCCN(C(=S)Nc1ccccc1C)C(C)c1ccco1 (configuration not stated)	-71*	3	-5	0	-1
Fc1ccc(F)c(Nc2c3c(nc4ccc(Cl)cc24)CCC3)c1	-7	4	-4	-1	43*
CCc1ccccc1NS(=O)(=O)c1ccc2[nH]cc(C(=O)N3CCCCC3)c(=O)c2c1	3	-2	-1	-1	15
Cc1cccc(N2CCN(C(=O)CN3CCSc4ccccc43)CC2C)c1 (configuration not stated)	-17	5	-2	0	-11
